Compound activity as filed in PubChem.
This is a sample that favours compounds with a hit; in the whole collection about 0.78% have one here.
PriA SSB inh: inhibitors of Klebsiella pneumoniae PriA binding to SSB C-terminal tail; inhibition, % at 33 µM; AlphaScreen SSBct-PriA binding, biotinylated peptide; 430,000 tested, 0.6% active; in the data active means inhibition mostly above about 37%, no sharp cut-off; inactive means mostly below about 20%;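 further: plate controls were negative control peptide for no effect and reference peptide for full effect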
BJeLR lethal: kills HRASV12-expressing BJeLR cells. BJeLR (HRASV12) viability, CellTiter-Glo ATP luminescence, 48 h. inhibition, % (no concentration beside the values). 300,000 tested, 0.17% active. AID 1554; in the data active means inhibition above about 50%
SARS 3CLpro inh-1: SARS-CoV 3CLpro protease inhibition; recombinant SARS-CoV 3CLpro, quenched FRET peptide cleavage; P0C6X7; inhibition, % at 6 µM; 290,000 tested, 0.14% active; in the data active means inhibition above about 12%
SARS 3CLpro inh-2: SARS 3CLpro inhibition, confirmation assay; shares compounds with SARS 3CLpro inh-1; QFRET protease activity assay; inhibition, % at 6 µM; 380 tested, 36% active; AID 1879; in the data active means inhibition above about 13%
Numbers without * were called inactive; . = no result given.

SMILES	PriA SSB inh	BJeLR lethal	SARS 3CLpro inh-1	SARS 3CLpro inh-2
COc1ccc(C(=O)Nn2cnc3scc(-c4cccs4)c3c2=O)c(O)c1	1	-2	14*	6
Cc1cc(NC(=O)COn2nnc3ccc(S(C)(=O)=O)cc32)ccc1Br	-4	-1	24*	31*
Cc1cc(Br)c(NC(=O)COn2nnc3ccc(S(C)(=O)=O)cc32)c(Br)c1	0	-4	12*	8
COc1ccc(S(=O)(=O)Nc2ccc(-c3cn4nc(OC)ccc4n3)cc2)cc1	-5	.	.	.
O=C(/C=C/c1ccccc1Cl)Nc1cccnc1	-20	-2	16*	21*
O=C(NCCn1ccc(-c2ccncc2)n1)c1cc(C2CC2)on1	-4	.	.	.
CCOc1ccc(C2C(C(=O)c3ccc(C)o3)=C(O)C(=O)N2c2nc(C)c(C(=O)OC)s2)cc1 (stereo unspecified)	-8	-2	12*	4
Cc1ccc(NC(=O)C(=O)NCCC(c2ccccc2)c2ccccc2)cc1Cl	-9	.	.	.
CCOc1ccc(-c2nc(C#N)c(N3CCN(C)CC3)o2)cc1	-6	0	1	.
O=C(CSc1ncccn1)N1CCc2ccccc2C1	3	2	-1	.
CCOc1ccc(S(=O)(=O)NCCC(O)c2ccsc2)cc1F (stereo unspecified)	14	.	.	.
NC(=O)NC(=O)CC1S/C(=N/N=C2/NC(=O)CS2)NC1=O (stereo unspecified)	.	5	1	.
Cc1cc(NC(=O)COC(=O)c2ccc(OC(F)(F)F)cc2)no1	-3	.	.	.
COC(=O)C1=Nc2ccccc2C1=Cc1c(O)n(-c2ccc(OC)cc2)c(=O)[nH]c1=O	-16	.	.	.
O=C(Nc1ccc(F)c(F)c1)N1CCN(c2ccc3nnc(-c4ccco4)n3n2)CC1	-14	.	.	.
CCCCCC1CC1C(=O)N/N=C/c1ccc(N(C)C)cc1 (stereo unspecified)	.	-13	4	.
CC(=O)Nc1ccc(NC(=O)C/C(C)=N/NC(=O)COc2cc(C)c(Br)cc2Br)cc1	.	-6	16*	1
COc1ccc(S(=O)(=O)N2CCN(C(=O)Nc3ccccc3OC)CC2)cc1	2	8	13*	-2
C=CCN1C(=O)C(Cc2ccccc2)S/C1=N/N=C/c1cccs1 (stereo unspecified)	.	13	3	.
COCCNC(=O)C(c1ccc(C)o1)N(C(=O)Cn1nnc2ccccc21)c1ccccc1 (stereo unspecified)	-11	8	14*	4
Nc1ncc(Br)cc1S(=O)(=O)Nc1cc(C(F)(F)F)cc(C(F)(F)F)c1	-4	11	23*	15*
O=C(NCc1ccc(F)cc1)c1cc(OCc2ccccc2)no1	-17	.	.	.
O=C1CCc2cc(NC(=O)c3cc(Cl)ccc3Cl)ccc2N1	11	.	.	.
COC(=O)[C@@H](Cc1c[nH]c2ccccc12)NC(=O)c1cc(=O)[nH]c2ccccc12	8	6	14*	2
O=C(CN1C(=O)/C(=C\c2ccccc2Cl)Oc2ccccc21)NCc1cccnc1	-13	-12	-3	.
SMILES	PriA SSB inh	BJeLR lethal	SARS 3CLpro inh-1	SARS 3CLpro inh-2
Clc1ccc(OCc2nc(-c3ccccn3)no2)c(Br)c1	-11	-5	-6	.
FC(F)(F)c1nc2ccccc2nc1NN=Cc1ccc(Cl)cc1	5	.	.	.
CCC(C)c1ccc(N(C(=O)c2ccco2)C(C(=O)NC2CCCC2)c2cccnc2)cc1 (stereo unspecified)	-8	4	75*	75*
O=C(Cn1nnc2ccccc21)c1ccc(Cl)cc1	-21	2	35*	35*
CC(=O)Nc1cccc(NC(=O)C(=O)NCC2CCN(Cc3cccs3)CC2)c1	-30	.	.	.
O=C(NCc1ccco1)C(c1ccco1)N(Cc1cccs1)C(=O)Cn1nnc2ccccc21 (stereo unspecified)	-3	1	14*	10
COCCN1CCC(CNS(=O)(=O)Cc2ccccc2)CC1	-14	.	.	.
Cc1cccc(N2CCN(C(=O)c3cc(=O)[nH]c4ccccc34)CC2)c1C	-16	9	41*	55*
COc1ccc(N=Nc2ccc(N)nc2N)cc1	11	-8	-1	.
COc1ccc(-c2nc3ccccc3[nH]2)cc1	-12	35	1	.
Cn1c(SCC(=O)N2CCCC2)nc2cc(-c3ccccc3)sc2c1=O	-10	.	.	.
S=C(NCCc1ccccc1)NN=C1CCCCCC1	5	6	-4	.
O=C(c1cc(=O)[nH]c2ccccc12)N1CCN(c2ccccc2)CC1	10	5	32*	31*
COCCNC(=O)C(c1ccccc1)N(Cc1cccs1)C(=O)Cn1nnc2ccccc21 (stereo unspecified)	7	18	23*	21*
CCCCCn1c(NS(=O)(=O)c2ccccc2)c(S(=O)(=O)c2ccc(C)cc2)c2nc3ccccc3nc21	76*	.	.	.
O=C(CCCC(=O)N/N=C\c1ccccn1)N/N=C\c1ccccn1	.	5	1	.
O=C(CSc1ccccn1)Nc1nonc1[N+](=O)[O-]	-9	23	41*	49*
N#Cc1ccccc1Sc1ccccc1C(=O)Nc1nc(-c2ccccn2)cs1	34	.	.	.
O=C(c1ccccc1Br)N1CC(c2nc(-c3cccc(C(F)(F)F)c3)no2)C1	-30	.	.	.
Cc1ccc2c(c1)c1ncn(Cc3ccccc3Cl)c(=O)c1n2CC(=O)NCc1ccco1	-3	.	.	.
O=c1c2ccccc2cc2n1CCCCC2	-18	.	.	.
O=C1NC(=S)SC1=Cc1ccc2c(c1)OCO2	-2	.	.	.
COc1ccccc1NC(=O)CSc1ccc(-c2ccncc2)nn1	18	.	.	.
COC(=O)c1ccc(Sc2ccc(C)cc2)c(N)c1	-58	-7	4	.
c1ccc(-c2csc(CN3CCNCC3)n2)cc1	20	.	.	.
SMILES	PriA SSB inh	BJeLR lethal	SARS 3CLpro inh-1	SARS 3CLpro inh-2
CCOc1ccc(C=NNc2ccc(S(=O)(=O)Nc3ccccc3C(=O)O)cc2[N+](=O)[O-])cc1OC	4	.	.	.
O=C(c1ccc(F)cc1)N(CCCn1ccnc1)c1nc2c(F)cccc2s1	18	.	.	.
Cc1nn(-c2ccccc2)c(N2CCCC2)c1/C=N/Nc1ccc(S(N)(=O)=O)cc1[N+](=O)[O-]	.	19	-3	.
Cc1onc(-c2ccccc2Cl)c1C(=O)Nc1nnc(C2CC(=O)N(c3ccccc3)C2)o1 (stereo unspecified)	-10	.	.	.
COC(=O)C1CC(Oc2ccccc2F)CN1C(=O)Cc1ccc(SC(C)C)cc1 (stereo unspecified)	3	.	.	.
CS(=O)(=O)c1ccc(C(=O)N(CCCn2ccnc2)c2nc3ccccc3s2)cc1	-1	.	.	.
O=C(CSc1ccc(F)cc1)Nc1ccc2c(c1)C(=O)NC2=O	-14	-8	13*	1
